Measured values reported in PubChem BioAssay (NCATS).
Where “and” joins values, the source holds several entries; their conditions need not be identical. Equal entries are not always repeated. Inconclusive results are not listed. A call without a number means that no potency is given here. A structure can be active in one record and inactive in another. Calls of active or inactive are those of the source. Unless noted, calls follow the shape of the dose curve; as a rule, active = well fitted curve in the direction sought with a large enough effect; inconclusive = small, poorly fitted or top-dose-only effect, or another doubt; inactive = no such curve, though single readings can be large; an effect the other way counts as inactive or inconclusive.

Legend:
[1] = High-throughput drug toxicity screening in the BPDCN cell line Gen2.2 (AID 1224824; call rule not given here;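 also: cells exposed to compounds for 48 h before reading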); settings: Gen2.2 BPDCN cells; at 45.8 µM (top of the series) unless noted
Outline: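 Seed 500 exponentially growing Gen2.2 cells/well; add compounds by pin tool; incubate 48 h, 37 °C, 5% CO2; add CellTiter-Glo, 15 min RT; read luminescence. % activity vs DMSO (100%) and bortezomib (0%).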

[2] = High-throughput drug toxicity screening in the BPDCN cell line Cal-1 (AID 1224825; call rule not given here); settings: Cal-1 BPDCN cell viability, qHTS; at 45.8 µM (top of the series) unless noted
Outline: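 Exponentially growing Cal-1 cells, 500 per well in phenol red-free RPMI with 10% FBS, were exposed to compounds for 48 h at 37 °C, 5% CO2. Viability was read by CellTiter-Glo luminescence and normalised to DMSO (100%) and 9.2 uM bortezomib (0%).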

[3] = qHTS assay for measurement of the activity of small molecule inhibitors on Zika virus induced Caspase-3 activity in human iPSC derived neural progenitor cells (hNPCs) (AID 1224857); settings: hNPCs ZIKV-induced caspase-3/7, Caspase-Glo luminescence, 6 h; series mostly up to 45.7 µM; also: nearly all actives have a fitted effect of over 65% in size; also: potency is read from the fitted curve at half-maximal effect
Outline: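 After overnight (16–20 h) culture at 350 cells/well, hNPCs get compound, then ZIKV 2 FFU/cell one hour later. Six hours on, Caspase-Glo 3/7 is added and luminescence measured.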

[4] = qHTS assay for measurement of the activity of small molecule inhibitors on Zika virus induced Caspase-3 activity in human astrocytoma cells (AID 1224859); settings: SNB-19 ZIKV-induced caspase-3/7, luminescence, 6 h; series mostly up to 45.7 µM
Outline: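 Inhibition of Zika-induced caspase-3/7 activity: SNB-19 cells, 1 h compound pretreatment, ZIKV 2 FFU/cell for 6 h at 37 C, Caspase-Glo luminescence read-out.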

[5] = qHTS Screen of the MIPE 4.0 Collection Against Ewings Sarcoma (RDES) (AID 1259252); settings: RD-ES Ewing sarcoma viability, CellTiter-Glo, 48 h; series mostly up to 45.8 µM; also: nearly all actives have a fitted effect of over 35% in size; also: potency is read from the fitted curve at half-maximal effect
Outline: (§1)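 Here, cells in 5% FBS RPMI were exposed for two days (48 h) to compound dilutions added four hours after plating. ATP-based CellTiter-Glo luminescence measured viability, normalized to vehicle and no-cell blanks.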

[6] = qHTS Screen of the MIPE 4.0 Collection Against Ewings Sarcoma (TC71) (AID 1259253); settings: TC71 Ewing sarcoma viability, CellTiter-Glo, 48 h; series mostly up to 45.8 µM; also: nearly all actives have a fitted effect of over 40% in size; also: potency is read from the fitted curve at half-maximal effect
Outline: as §1

[7] = qHTS Screen of the MIPE 4.0 Collection Against Ewings Sarcoma (EW8) (AID 1259255); settings: EW8 Ewing sarcoma viability, CellTiter-Glo, 48 h; series mostly up to 45.8 µM; also: nearly all actives have a fitted effect of over 35% in size; also: potency is read from the fitted curve at half-maximal effect
Outline: as §1

[8] = qHTS Screen of the MIPE 4.0 Collection Against Ewings Sarcoma (TC32) (AID 1259256); settings: TC32 Ewing sarcoma viability, CellTiter-Glo, 48 h; series mostly up to 45.8 µM; also: nearly all actives have a fitted effect of over 45% in size; also: potency is read from the fitted curve at half-maximal effect
Outline: as §1

[9] = Cell Proliferation Assay Versus the ED40515 IL2 Dependent ATL cell lines (AID 1053195; calls by dose curve); settings: ED40515 IL2-dependent ATL cells
Outline: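 IL2-dependent ED40515 ATL cells grown with IL2, 1000 cells/well in phenol red-free RPMI + 5% FBS, exposed 48 hours at 37C. Viability by CellTiter-Glo luminescence after 15 min at RT; 9.2 uM bortezomib as control.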

[10] = qHTS assay to identify small molecule inhibitors of chordoma cells - UCH-1 (AID 1259355); settings: UCH-1 chordoma viability, CellTiter-Glo, 48 h, combination, with auranofin plus four topoisomerase inhibitors; series mostly up to 46.1 µM; also: nearly all actives have a fitted effect of over 55% in size
Outline: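 Luminescent ATP read-out (CellTiter-Glo, 30min at room temperature) measured viability of UCH-1 cells exposed for 48hr to test drugs at 15 concentrations, co-dosed with a five-agent combination of auranofin, camptothecin, doxorubicin, rubitecan and topotecan.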

| Structure (SMILES) | cell viability, % of control (lower = more cytotoxic) [1] | viability (% of control) [2] | Potency [3] | Potency [4] | Potency [5] | Potency [6] | Potency [7] | Potency [8] | Potency [9] | Potency [10] |
| --- | --- | --- | --- | --- | --- | --- | --- | --- | --- | --- |
| C[C@]12CC[C@H](O)CC1=CC[C@@H]1[C@H]2CC[C@]2(C)C(c3cccnc3)=CC[C@H]12 | 60.5% [at 23.2 µM] | 98.4% [at 23.2 µM] | inactive | inactive | inactive | inactive | inactive | – | – | – |
| NC(=O)c1ccc(-c2nc(-c3ccc4c(c3)OCO4)c(-c3ccccn3)[nH]2)cc1 | 624% | 113% | inactive | inactive | inactive | 14.8 µM (active) | 16.6 µM (active) | inactive | – | – |
| Cc1cc(Nc2nc(N[C@@H](C)c3ncc(F)cn3)ncc2Cl)n[nH]1 | 151% | 4.1% | inactive | inactive | 6.62 µM (active) | 10.5 µM (active) | 26.4 µM (active) | – | – | – |
| O=C(NOC[C@H](O)CO)c1ccc(F)c(F)c1Nc1ccc(I)cc1F | 14.5% | 41.6% | inactive | inactive | – | – | – | – | – | – |
| C[C@]12CCC(=O)C=C1CC[C@@H]1[C@@H]2[C@@H](O)C[C@@]2(C)[C@H]1CC[C@]2(O)C(=O)CO | – | – | inactive | inactive | – | – | – | – | 14.8 µM (active) | – |
| COc1ccc(CCN2CCN(CCCc3ccccc3)CC2)cc1OC | 340% | 64.5% | inactive | inactive | inactive | – | – | – | – | – |
| Cc1cc2c(C(C)C)c(O)c(O)c(C=O)c2c(O)c1-c1c(C)cc2c(C(C)C)c(O)c(O)c(C=O)c2c1O | 14.5% | 6.4% | inactive | inactive | 10.5 µM (active) | 13.2 µM (active) | 11.8 µM (active) | 18.7 µM (active) | – | – |
| CCCn1c(=O)c2[nH]c(C34CC5CC3C[C@@H](C5)C4)nc2n(CCC)c1=O | 214% | 125% | inactive | inactive | – | – | – | – | – | – |
| COc1cc(Oc2ccnc3cc(OC)c(OC)cc23)ccc1NC(=O)NC(C)c1nccs1 (stereo unspecified) | 98.9% | 32.2% | inactive | inactive | – | – | – | – | – | – |
| CC(C[N+](C)(C)C)OC(N)=O (stereo unspecified) | 120% | 120% | inactive | inactive | inactive | inactive | inactive | – | – | – |
| N=c1nc(N2CCCCC2)cc(N)n1O | 450% | 106% | inactive | inactive | inactive | inactive | inactive | inactive | – | – |
| Oc1ccc(C2CNCCc3c2cc(O)c(O)c3Cl)cc1 (stereo unspecified) | 156% | 66.9% | inactive | inactive | inactive | inactive | inactive | – | – | – |
| NCCCC(N)(C(=O)O)C(F)F (stereo unspecified) | 77.2% | 47.4% | inactive | inactive | inactive | inactive | inactive | inactive | – | – |
| Nc1ccc(S(=O)(=O)Nc2ccnn2-c2ccccc2)cc1 | 153% | 115% | inactive | inactive | inactive | inactive | inactive | – | – | – |
| NC[C@H](O)c1ccc(O)c(O)c1 | 132% | 96.3% | inactive | inactive | inactive | inactive | inactive | – | – | – |
| Cc1c(C)c2c(c(C)c1O)CCC(C)(COc1ccc(CC3SC(=O)NC3=O)cc1)O2 (stereo unspecified) | 31.1% | 91.7% | inactive | inactive | inactive | inactive | inactive | inactive | – | – |
| Cc1ccccc1C(C(=O)NC1CCCC1)N(C(=O)Cn1cnc2ccccc21)c1cccc(F)c1 (stereo unspecified) | 30.2% | 102% | inactive | inactive | – | – | – | – | – | – |
| OCCn1cc(-c2cnc3nnn(Cc4ccc5ncccc5c4)c3n2)cn1 | 140% | 89.8% | inactive | inactive | inactive | inactive | inactive | – | – | – |
| CNC(=O)c1ccc(C)c(-n2c(C)cc(OCc3ccc(F)cc3F)c(Br)c2=O)c1 | 140% | 94.3% | inactive | inactive | – | – | – | – | – | – |

| Structure (SMILES) | cell viability, % of control (lower = more cytotoxic) [1] | viability (% of control) [2] | Potency [3] | Potency [4] | Potency [5] | Potency [6] | Potency [7] | Potency [8] | Potency [9] | Potency [10] |
| --- | --- | --- | --- | --- | --- | --- | --- | --- | --- | --- |
| O=c1[nH]cnc2[nH]ncc12 | 124% | 101% | inactive | inactive | inactive | inactive | inactive | – | – | – |
| N#CC[C@H](C1CCCC1)n1cc(-c2ncnc3[nH]ccc23)cn1 | 230% | 56.3% | inactive | inactive | 18.7 µM (active) | 20.9 µM (active) | 16.6 µM (active) | – | – | – |
| CO[C@@H]1[C@H](N(C)C(=O)c2ccccc2)C[C@H]2O[C@]1(C)n1c3ccccc3c3c4c(c5c6ccccc6n2c5c31)C(=O)NC4 | 21.1% | 14.1% | – | – | – | – | – | – | – | – |
| Cc1c(CN2CCN(C(=O)C(C)C)CC2)sc2c(N3CCOCC3)nc(-c3cnc(N)nc3)nc12 | 2.32% | 3.99% | inactive | inactive | 0.0833 µM (active) | 0.148 µM (active) | 0.105 µM (active) | 0.0662 µM (active) | – | – |
| Cc1cn[nH]c1 | 120% | 55.7% | inactive | inactive | 0.0074 µM (active) | 0.0469 µM (active) | 0.059 µM (active) | inactive | – | – |
| C[C@H](NC(=O)Cc1cc(F)cc(F)c1)C(=O)N[C@@H]1C(=O)N(C)c2ccccc2-c2ccccc21 | 176% | 43.1% | inactive | inactive | 8.33 µM (active) | 10.5 µM (active) | 11.8 µM (active) | 11.8 µM (active) | – | – |
| Cn1cnc([N+](=O)[O-])c1Sc1ncnc2nc[nH]c12 | 16.2% | 93.1% | inactive | inactive | 2.64 µM (active) | 1.18 µM (active) | 4.69 µM (active) | 3.32 µM (active) | – | – |
| Cc1[nH]c(=O)c(C#N)cc1-c1ccncc1 | 244% | 23% | inactive | inactive | inactive | inactive | inactive | inactive | – | inactive |
| OC(CN1CCC(Cc2ccc(F)cc2)CC1)c1ccc(Cl)cc1 (stereo unspecified) | 156% | 99.3% | inactive | inactive | inactive | inactive | inactive | inactive | – | – |
| CC(C=CC1=C(C)CCCC1(C)C)=CC=CC(C)=CC(=O)O | 49.1% and 83.4% | 39.4% and 7.95% | inactive | inactive | 23.5 µM (active) | – | 20.9 µM (active) and 9.35 µM (active) | – | – | – |
| CCC(=O)N[C@H]1CC[C@H](C(=O)N(C)c2ccc(-c3nc4ccccc4o3)cc2)C1 | 198% | 92.1% | inactive | inactive | – | 2.35 µM (active) | – | – | – | – |
| CCC(C)n1ncn(-c2ccc(N3CCN(c4ccc(OC[C@H]5CO[C@](Cn6cncn6)(c6ccc(Cl)cc6Cl)O5)cc4)CC3)cc2)c1=O (stereo partly specified) | 92.6% | 93.9% | inactive | inactive | – | inactive | inactive | – | – | – |
| NNCCc1ccccc1 | 133% | 10.4% | inactive and 26.4 µM (active) | inactive | 8.33 µM (active) | 20.9 µM (active) | 9.35 µM (active) | 11.8 µM (active) | – | inactive |
| NC(N)=NC(=O)c1nc(Cl)c(N)nc1N | 12.8% | 23.5% | inactive | inactive | inactive | inactive | inactive | inactive | – | – |
| NS(=O)(=O)c1cc2c(cc1Cl)NC=NS2(=O)=O | 71.6% | 26.7% | inactive | inactive | inactive | inactive | inactive | inactive | – | – |
| CCOc1ccn(-c2ccc(F)cc2)c(=O)c1C(=O)Nc1ccc(Oc2ccnc(N)c2Cl)c(F)c1 | 145% | 23.7% | inactive | inactive | 23.5 µM (active) | – | – | 23.5 µM (active) | – | – |
| CCOc1cc(C(=O)Nc2ccc(Cl)c(-c3nc4ccccc4[nH]3)c2)cc(OCC)c1OCC | 0.788% | 43.8% | inactive | inactive | 14.8 µM (active) | – | – | 20.9 µM (active) | – | – |
| Clc1ccc(Nc2nnc(Cc3ccncc3)c3ccccc23)cc1 | 117% | 68.2% | inactive | inactive | – | 20.9 µM (active) | – | – | – | – |
